# TRHR enhancer: qHTS for Small Molecule Agonists and Allosteric Enhancers of Human TRH Receptor: Primary Screen for Enhancers. TRHR cells, fluo-8 calcium fluorescence, EC20 TRH enhancement. enhancement, % at 2 µM. AID 493056, 2011. Thyrotropin-releasing hormone receptor (Homo sapiens), P34981. actives 0.66% (n = 360,000); in the data active = enhancement above about 30%; note: 0% is about no effect
# Target sequence (P34981 whole entry, looked up): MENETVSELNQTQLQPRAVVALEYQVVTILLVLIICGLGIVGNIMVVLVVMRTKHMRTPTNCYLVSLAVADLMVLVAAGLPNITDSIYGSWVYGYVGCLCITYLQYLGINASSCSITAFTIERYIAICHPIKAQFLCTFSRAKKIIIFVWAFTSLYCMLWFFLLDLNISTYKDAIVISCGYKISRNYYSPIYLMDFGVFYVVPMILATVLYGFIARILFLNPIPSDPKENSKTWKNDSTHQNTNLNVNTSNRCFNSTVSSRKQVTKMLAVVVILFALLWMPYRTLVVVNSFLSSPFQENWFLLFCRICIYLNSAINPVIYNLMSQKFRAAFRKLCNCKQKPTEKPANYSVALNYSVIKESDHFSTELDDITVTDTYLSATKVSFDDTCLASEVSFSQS
#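 TRHR-expressing cells loaded with fluo-8 calcium dye were read kinetically (ex 480/em 530) during compound addition, then stimulated with an EC20 of TRH (10 nM final). Enhancement of the Gq-mediated intracellular calcium response was scored.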
# D1 antag: Antagonist of Human D 1 Dopamine Receptor: qHTS | HEK293 TREx D1 cells, calcium flux, dopamine EC80; stronger effect = lower value | AID 504652, 2011 | actives 3.2% (n = 360,000) | activity change, negative = inhibition, % at 10 µM; in the data active = activity change below about -30%; note: % is set by controls: 0 for no effect and ±100 for the full control effect
#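 Antagonism measured as reduced calcium response to an EC80 dopamine addition following 180 s compound pre-read; cells were inducible HEK293 Trex D1 plated overnight at 30 C, read kinetically at 1 cycle/sec.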
# D1 agonist: Allosteric Agonists of the Human D1 Dopamine Receptor: qHTS; D(1A) dopamine receptor (Homo sapiens), P21728; HEK293 T-REx D1 cells, calcium flux, agonist mode; activation, % at 2 µM; actives 1% (n = 360,000); AID 504660, 2011; note: 0% is about no effect
#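 Agonism was scored from calcium flux recorded over 180 s (1 read/s) after pintool compound addition, following a 10-cycle baseline. Cells were inducible force-coupled HEK293 TREx D1, plated overnight at 30 C and loaded with no-wash calcium dye.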
# D1 PAM: Potentiators of Human D1 Dopamine Receptor: qHTS; D(1A) dopamine receptor (Homo sapiens), P21728; HEK293 TREx D1 cells, calcium flux, dopamine EC20 potentiation; potentiation, % at 10 µM; actives 0.036% (n = 360,000); in the data active = potentiation above about 30%; note: 0% is about no effect
# TRHR agonist: qHTS for Small Molecule Agonists and Allosteric Enhancers of Human TRH Receptor: Primary Screen for Agonists; activation, % at 2 µM; Thyrotropin-releasing hormone receptor (Homo sapiens), P34981; TRHR cells, calcium flux fluo-8, FDSS agonist mode; actives 0.18% (n = 360,000); note: 0% is about no effect
#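 Fluo-8-loaded TRHR cells; 10 s baseline, compound added, kinetic Ca2+ fluorescence read 1/s, agonist mode.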
# * marks the source's active call; other numbers are inactive results; . = no result shown; ! = not active in a repeat. Hits are enriched below; roughly 4.7% of the tested compounds scored in any of these assays. Cut-off read from the data, not from the text of the source, unless noted: active = activation above about 30%; inactive = the rest.
SMILES,TRHR enhancer,D1 antag,D1 agonist,D1 PAM,TRHR agonist
CC(CCN1CCOCC1)c1ccccc1 (stereo not given),17,8,1,-4,1
CC(C)CC(=O)Nc1c2c(nn1-c1cccc(Cl)c1)CS(=O)C2 (stereo not given),-7,-33*,2,8,0
C=CCn1c(SCc2ccccc2Cl)nnc1-c1sc2nc(C)cc(C)c2c1N,2,7,1,-1,1
O=C(NCC1CCCO1)c1c(O)c2cccc3c2n(c1=O)CCC3 (stereo not given),3,-53*,0,0,0
O=C(N1CCOCC1)N1CCN(S(=O)(=O)c2cccc([N+](=O)[O-])c2)CC1,5,17,-2,6,0
NNC(=S)Nc1ccc(OC(F)(F)F)cc1,20,7,0,3,-1
CCCCN(C)C(=O)C1CCC(CNS(=O)(=O)c2ccc3c(c2)CC(C)N3C(C)=O)CC1 (stereo not given),1,-36*!,2,-9,0
O=S(=O)(NCCc1ccc(Cl)cc1)c1ccc(N2CCCCS2(=O)=O)cc1,4,-35*,13,1,0
Cc1ccc(-n2ncc3c(NNC(=O)c4ccccc4C)ncnc32)cc1,2,-36*,-2,0,0
O=C(Nc1nc(-c2ccccc2Cl)cs1)c1cccnc1,-4,-41*,4,-4,-1
Cc1ccc(Oc2nnc(-c3cccs3)c3ccccc23)cc1C,27,-32*,1,-6,0
O=S(=O)(c1ccccc1)N1CCN(C(=S)NCCCN2CCOCC2)CC1,-2,-46*,0,5,0
CC(C)Cc1nnc(NC(=O)Cc2cccs2)s1,1,-50*,1,-3,1
Cc1cc(C)cc(NC(=O)C(=O)NCCCN2CCOCC2)c1,4,-79*!,-1,2,-1
CCc1ccc(C(=O)CCC(=O)Nc2ccc(OC)c(S(=O)(=O)N3CCCCC3)c2)cc1,0,-41*,7,.,0
COc1ccc(CC(=O)OCC(=O)NC(=O)NC2CCCC2)cc1,-1,3,2,-2,-1
CCCc1nn2c(=O)cc(COC(=O)c3ccccc3NC(=O)c3ccc(OCC)cc3)nc2s1,12,3,-1,0,-1
Cc1ccc(-c2c(CN3CCN(c4cccc(C(F)(F)F)c4)CC3)csc2C)cc1,1,1,1,1,0
Cc1ccccc1[C@]1(C)ON(c2ccccc2C(F)(F)F)C1=O,-5,.,1,0,0
CCCN1C(=O)/C(=C\C=C2\N(CC)c3ccccc3C2(C)C)SC1=S,-2,2,92*,-2,36*
CC(=O)Nc1ccc(NC(=O)Nc2ccc(C)cc2C)cc1,-6,-2,1,-2,-1
Cc1ccc(C(=O)NNC(=S)NC(=O)c2ccc(Cl)cc2Cl)cc1,-8,4,154*,2,32*
CCN1CCN(c2ncc3c(n2)CCN(Cc2sccc2C)C3)CC1,1,-9,6,0,0
Cc1ccc(CNCCCSc2nc(C)cc(C)n2)cc1,0,-10,9,-7,0
Cc1cc(N2CCOCC2)n2ncc(-c3ccccc3)c2n1,4,.,-2,-3,0
SMILES,TRHR enhancer,D1 antag,D1 agonist,D1 PAM,TRHR agonist
CCC(C)N(CCNC(=O)c1ccc2c(c1)NC(=O)c1ccccc1S2)C1CCCCC1 (stereo not given),-9,1,30*,-2,2
CCOC(=O)c1sc(NC(=O)c2cccs2)cc1C,-3,-15,-1,-4,0
Cc1cc(=O)oc(C)c1C(=O)OCC(=O)c1ccccc1,13,-2,5,-2,0
N/C(Cn1nnc(-c2ccccc2)n1)=N\O,-7,14,-1,-2,0
Cc1ccc(NC(=O)C2CCCN(S(=O)(=O)c3cccc4cccnc34)C2)c(C)c1 (stereo not given),-3,-1,2,-4,-2
CCOc1ccc(NC2CCCCC2NS(=O)(=O)c2ccccc2)cc1 (stereo not given),0,-35*,-1,22,-1
CC(C)(O)c1cc2ccc(C#Cc3ccsc3)cc2c(=O)o1,6,.,-3,-6,1
COc1ccc(OCCn2c(=N)n(CCO)c3ccccc32)cc1,0,12,4,-4,1
COc1cc(Nc2nc3ccccc3nc2NS(=O)(=O)c2ccc([N+](=O)[O-])cc2)cc(OC)c1OC,5,-74*,1,-20,0
Cc1ccc(N2CCCn3c2nc2c3c(=O)n(CC(=O)OCc3ccccc3)c(=O)n2C)cc1C,-4,-46*,1,-7,0
N#Cc1nc(Nc2cccc3ccccc23)nc(NC2CCCC2)n1,-6,-35*,8,-7,2
Cc1ccc(NCC(O)Cn2cnc3c2c(=O)n(C)c(=O)n3C)cc1 (stereo not given),-1,7,2,-4,1
CCc1ccccc1NC(=O)c1ccc2c(c1)nnn2C1CCCC1,1,-30*,5,0,0
O=C(Cn1cc(SCc2ccc(F)cc2)c2ccccc21)N1CCCC1,-5,-30*,6,-5,1
O=c1c2cc(Cl)ccc2nc(-c2ccc(Cl)c(Cl)c2)n1O,9,-45*,88*,-10,17
COc1ccccc1C(=O)n1nc(-c2ccccc2)nc1NCc1ccc(Cl)cc1,-7,6,3,-5,2
CCOc1ccccc1/C=C/c1onc(C)c1S(=O)(=O)N1CCC(C(=O)N(CC)CC)CC1,-3,-9,6,-1,2
COC(=O)C(/C=N/OCc1ccc([N+](=O)[O-])cc1)NC(=O)c1cccc(Cl)c1 (stereo not given),-5,-5,41*,-10,6
COc1ccc(CCNC(=O)C(=O)NCC(c2ccco2)S(=O)(=O)c2ccc(F)cc2)cc1 (stereo not given),36*,.,3,-1,0
Cc1ccc(C(=O)NNC(=O)C2CCN(c3ncccn3)CC2)cc1,7,-3,1,0,0
O=C(NCCCn1ccnc1)c1ccc(NS(=O)(=O)c2ccc(Cl)c(Cl)c2)cc1,2,0,34*,11,-1
O=C(NCc1ccco1)c1ccccc1-c1nc(-c2ccc(F)cc2)no1,8,-45*,0,2,0

# Compound activity as filed in PubChem.
